Compound activity: PubChem BioAssay, National Center for Advancing Translational Sciences (NCATS)
Sampled rows, rich in hits. Any-hit rate of the full collection: about 13%.
Sfp inh – qHTS Assay for Inhibitors of Bacillus subtilis Sfp phosphopantetheinyl transferase (PPTase); 4'-phosphopantetheinyl transferase ffp (Bacillus subtilis), Q9F4F7; Biochemical Sfp PPTase activity, qHTS; Potency, µM, for the others: largest response in the series, negative = inhibition, usual class: inhibitors; actives 3.5% (n = 310,000); AID 1490, 2009;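 also: the enzyme is Sfp with the accession as filed and its product quenches rhodamine fluorescence; potency is read from the fitted curve at half-maximal effect; 0% = enzyme reaction without inhibitor and -100% = no enzyme wells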
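Buffer: 50 mM Hepes-Na pH 7.6, 10 mM MgCl2, 0.01% Nonidet P-40, 0.01% BSA. Enzyme 15 nM, pre-exposed to compound 15 min; substrates then added and fluorescence change tracked over 30 min.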
KDM4E inh – qHTS Assay for Inhibitors of Human Jumonji Domain Containing 2E (JMJD2E). Lysine-specific demethylase 4E (Homo sapiens), B2RXH2. JMJD2E catalytic domain, FDH-coupled NADH fluorescence (FDH is formaldehyde dehydrogenase). Potency, µM (doses to about 57.1 µM), without a hit: at the highest dose activity change, negative = inhibition, actives largely listed as inhibitors. actives 1.6% (n = 230,000); active = well fitted inhibition curve with a large enough effect, not every such curve was filed as active; inconclusive = small, poorly fitted or top-dose-only effect, or another doubt; inactive = no such curve, though single readings can be large or run the other way;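 also: potency is read from the fitted curve at half-maximal effect; 0% = wells with enzyme and -100% = buffer wells without enzyme; nearly all actives have a fitted effect of over 50% in size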
Target sequence (B2RXH2 1-337 limits assumed): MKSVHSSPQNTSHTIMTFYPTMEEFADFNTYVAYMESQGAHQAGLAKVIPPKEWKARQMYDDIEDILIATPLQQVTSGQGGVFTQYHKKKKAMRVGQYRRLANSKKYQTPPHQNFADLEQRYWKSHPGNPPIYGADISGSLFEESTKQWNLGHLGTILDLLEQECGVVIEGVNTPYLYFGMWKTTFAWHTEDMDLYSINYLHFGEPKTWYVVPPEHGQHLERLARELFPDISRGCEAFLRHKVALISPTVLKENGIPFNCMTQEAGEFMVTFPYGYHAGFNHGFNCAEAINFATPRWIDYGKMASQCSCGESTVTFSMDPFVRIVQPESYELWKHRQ
miR-21 act – qHTS Assay for Modulators of miRNAs and/orActivators of miR-21; Potency, µM (top dose mostly 38.3 µM), without a hit: at the highest dose activity change, positive = activation, actives largely listed as activators; 340,000 tested, under 10 active; HeLa miR-21 FLuc reporter, luciferase, 48 h;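 also: % of control where 0% means no effect; miR-21 action dims this reporter so a rising signal means less miR-21 action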
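HeLa cells endogenously expressing miR-21, stably carrying CMV-driven firefly luciferase with a downstream miR-21 binding site, 2000 cells/well. Titrations up to approximately 40 uM, 48 hours; luciferase luminescence read.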
ALDH1A1 inh – qHTS Assay for Inhibitors of Aldehyde Dehydrogenase 1 (ALDH1A1); AID 1030, 2008; Aldehyde dehydrogenase 1A1 (Homo sapiens), P00352; Potency, µM (series often up to 75.3 µM), for inactives: at the top dose activity, negative = inhibition, hits mostly inhibitors; actives 7.3% (n = 220,000); Purified ALDH1A1, NADH fluorescence, propionaldehyde substrate; active = well fitted inhibition curve with a large enough effect, not every such curve was filed as active; inconclusive = small, poorly fitted or top-dose-only effect, or another doubt; inactive = no such curve, though single readings can be large or run the other way;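 also: potency is read from the fitted curve at half-maximal effect; plate controls were no enzyme wells and a reference inhibitor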
LMNA splice mod – qHTS Assay for Modulators of Lamin A Splicing. HeLa LMNA splicing GFP/RFP minigene ratio, 48 h. Potency, µM (titrated, usually from 46.1 µM), for the others: at the top dose ratio change, negative = inhibition, usual class: inhibitors. actives 0.01% (n = 200,000); active = well fitted inhibition curve with a large enough effect in the signal ratio, with a control signal flat, not every such curve was filed as active; inconclusive = small, poorly fitted or top-dose-only effect, or effect the other way, or a change in a side signal; the % refers to the signal ratio; also: potency is read from the fitted curve at half-maximal effect; % is scaled to controls: 0 for no effect and ±100 for the full control effect
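S3 HeLa cells stably expressing lamin A-EGFP splicing minigene plus DsRed2, 600 cells/well, 48 h compound exposure at 37C. Laser-scanning cytometry; analysed as GFP (500-530 nm)/RFP (575-640 nm) total intensity ratio; 0.5% DMSO vehicle.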
G9a inh – qHTS Assay for Inhibitors of Histone Lysine Methyltransferase G9a. Histone-lysine N-methyltransferase EHMT2 (Homo sapiens), Q96KQ7. G9a H3K9 monomethylation, AlphaScreen, 2 h. Potency, µM (titrated, usually from 102 µM), for the others: at the top dose activity, negative = inhibition, actives largely listed as inhibitors. actives 8.8% (n = 350,000). AID 504332, 2011; also: potency is read from the fitted curve at half-maximal effect; % is scaled to controls: 0 for no effect and ±100 for the full control effect; nearly all actives have a fitted effect of over 75% in size
Target sequence (Q96KQ7 913-1193 limits assumed): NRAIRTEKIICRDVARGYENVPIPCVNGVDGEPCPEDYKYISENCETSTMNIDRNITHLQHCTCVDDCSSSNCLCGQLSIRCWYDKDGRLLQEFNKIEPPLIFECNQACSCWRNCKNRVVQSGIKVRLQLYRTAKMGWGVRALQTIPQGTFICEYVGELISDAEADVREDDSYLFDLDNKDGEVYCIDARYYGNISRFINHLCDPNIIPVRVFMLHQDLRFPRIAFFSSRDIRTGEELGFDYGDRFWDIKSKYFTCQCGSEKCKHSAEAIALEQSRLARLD
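Step 1: enzyme (final 20 nM) with compound, 15 min RT. Step 2: substrate peptide 500 nM and SAM 20 uM, 2 h RT. Step 3: anti-H3K9me1 antibody and AlphaScreen beads, 10 min, then plate read.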
* marks the source's active call; other numbers are inactive results; ? = inconclusive; nt = not tested or not shown; [ ] = another dose, or the depositor's remark. Unless noted, calls follow the shape of the dose curve; as a rule, active = well fitted curve in the direction sought with a large enough effect; inconclusive = small, poorly fitted or top-dose-only effect, or another doubt; inactive = no such curve, though single readings can be large; an effect the other way counts as inactive or inconclusive.

SMILES	Sfp inh	KDM4E inh	miR-21 act	ALDH1A1 inh	LMNA splice mod	G9a inh
CCCCn1c(N)c(N(CCOC)C(=O)c2ccc(N3C(=O)CCC3=O)cc2)c(=O)[nH]c1=O	nt	nt	nt	nt	nt	10%[0.501 µM]
CC(C)CCNC(=O)c1cccc(-n2cnc3cccnc32)c1	nt	nt	-1%	nt	nt	14%[59 µM]
CSc1ccccc1C(=O)Nc1ncn[nH]1	56µM*	nt	0%	nt	nt	1.6µM*
COc1ccc(OC)c(N2Cc3ccccc3C2)c1	-26%	-6%	-2%	-19%	?	7.9µM*
COCCNC(=O)CSc1nnc(-c2ccccc2)c(-c2ccccc2)n1	10%	-9%	-4%	22µM*	-6%[46 µM]	-8%
CSc1nnc(-c2sc3cc(C(F)(F)F)cnc3c2-c2ccccn2)n1C	1%	?	1%	?	-2%	3%[59 µM]
CSc1ccccc1C(=O)Nc1c(C)cccc1C	-13%	5%	2%	7%	nt	28µM*
CCOc1cccc(N2C(=O)CC(NNC(=O)c3ccc(Br)o3)C2=O)c1 (stereo unspecified)	5%	-29%	-1%	11µM*	12%[46 µM]	-51%
O=C(Oc1cccnc1)c1cccc(Cl)c1	-9%	?	0%	?	1%	?
COc1ccc(OCC(=O)N2CCc3c([nH]c4ccccc34)C2c2ccccn2)cc1 (stereo unspecified)	4%	-4%	-1%	0.45µM*	nt	?
Cc1ccc(CN2CCN(C3CCN(C(=O)OC(C)(C)C)CC3)C(=O)C2=O)cc1	nt	nt	-1%	nt	-10%[46 µM]	-8%[59 µM]
Cc1nnc(SCc2ccc(Cl)c(Cl)c2)s1	7%	13%	-44%	3%	nt	2%
CCCCN(C(=O)c1cc(CC)c(C)s1)c1c(N)n(CCC)c(=O)[nH]c1=O	nt	nt	nt	nt	nt	-21%
CCC1(C)Cc2sc3c(=O)[nH]c(=S)[nH]c3c2CO1 (stereo unspecified)	?	-19%	-2%	?	nt	3.5µM*
COC(=O)c1ccc(C(NC(=O)OCc2ccccc2)/C(=C/[C@@H](C)C(=O)N(C)Cc2ccccc2)c2cccnc2)cc1 (stereo partly specified)	22%	-7%	nt	-1%	nt	nt
Oc1cccc(Nc2c3ccccc3nc3ccccc23)c1	-16%	nt	27%	nt	nt	40µM*
NC(N)=NS(=O)(=O)c1ccc(NC(=S)NC(=O)c2ccc3c(c2)OCO3)cc1	?	3%	-10%	25µM*	nt	45µM*
COc1nccnc1NS(=O)(=O)c1ccc(N=Cc2c(C)[nH]n(-c3ccccc3)c2=O)cc1	10%	2%	-2%	-12%	10%	56µM*
CN1CCN(CC(O)Cn2c3ccccc3c3ccccc32)CC1 (stereo unspecified)	50µM*	nt	-1%	nt	nt	1.8µM*
CCC(=O)N1CCc2cc(Br)cc(S(=O)(=O)CCC(=O)Nc3cccc(Cl)c3)c21	nt	nt	4%	nt	nt	-30%[59 µM]
COCCNC(=O)NC(=O)CN1C(=O)NC(Cc2c[nH]c3ccccc23)C1=O (stereo unspecified)	5%	nt	-1%	nt	nt	36%
CCOC(=O)C(c1ccccc1)C(Nc1ccc(F)cc1)c1ccccn1 (stereo unspecified)	21%	-12%	12%	6%	nt	7%
O=C(O)c1ccc(Cl)c(NC(=S)NC(=O)c2ccccc2[N+](=O)[O-])c1	50µM*	-9%	-2%	22µM*	nt	32µM*
COc1ccc(/C=N/NC(=O)CNc2ccc(Br)cc2)c(C(=O)O)c1OC	27%	-3%	-2%	-8%	nt	2%
CCC[C@@H](NS(=O)(=O)c1ccc(C)cc1)C(=O)Oc1ccc2c3c(c(=O)oc2c1)CCC3	16%	-6%	-9%	?	?	?
SMILES	Sfp inh	KDM4E inh	miR-21 act	ALDH1A1 inh	LMNA splice mod	G9a inh
O=C1NCCCc2nonc21	13%	3%	0%	-4%	2%	13%
CC(=O)OC1C=C[C@]2(C)C(CC(OC(C)=O)[C@@]3(C)C4=CC(=O)OC(c5ccoc5)[C@]4(C)CCC23)C1(C)C (stereo partly specified)	-18%	0%	nt	2%	nt	-42%[2.33 µM]
CCCCNC(=O)c1ccc2c(c1)NC(=O)C(CS(=O)(=O)Cc1cccc(C)c1)N2 (stereo unspecified)	nt	nt	-1%	nt	-7%[46 µM]	14µM*
CCCCCCCN	nt	nt	nt	-3%	nt	nt
O=C(CC1Sc2ncnn2C1=O)Nc1ccc(Cl)cc1 (stereo unspecified)	35µM*	1.6µM*	0%	7.9µM*	nt	2.5µM*
COc1ccc(-c2nnc(SCC(=O)Oc3cccc(C)c3C)o2)cc1	nt	nt	5%	nt	nt	-33%[59 µM]
O=C(O[C@@H]1OC2COC(=O)c3cc(O)c(O)c(O)c3-c3c(cc(O)c(O)c3O)C(=O)O[C@@H]([C@H]1O)[C@@H]2O)c1cc(O)c(O)c(O)c1	4.5µM*	-2%	1%	-10%	?	1.6µM*
COCCNC(=O)CSc1nnc(-c2ccc(OC)c(OC)c2)c(-c2ccc(OC)c(OC)c2)n1	nt	nt	-10%	nt	-21%[46 µM]	-7%[59 µM]
CCCc1c(C(=O)NNc2cccc(Cl)c2)cnn1-c1ccccc1	4%	5%	-17%	nt	nt	35µM*
Cc1ccccc1N(CC(=O)NCCSCc1ccco1)S(C)(=O)=O	20µM*	-9%	-4%	?	-3%	?
Cc1cccc(NC(=S)NC(=O)/C=C/c2ccco2)c1	?	-5%	-8%	24µM*	28%[46 µM]	25µM*
O=C(CN1CCCN(S(=O)(=O)c2ccc(F)cc2)CC1)Nc1ccccc1Br	-1%	0%	-4%	28µM*	?	?
COc1ccc(C(=O)N2CCCC(CCC(=O)NCc3ccc(F)c(F)c3)C2)cc1F (stereo unspecified)	13%	13%	-19%	-6%	?	nt
O=C(NNC(=O)C12CC3CC(CC(C3)C1)C2)c1cnccn1	-28%	-8%	-5%	-3%	?	3.2µM*
Cc1c(NS(=O)(=O)c2ccc(N3CCN(C)CC3)c([N+](=O)[O-])c2)c(=O)n(-c2ccccc2)n1C	19%	2%	-1%	-1%	-25%[46 µM]	?
CC1CCN(C(=O)CSc2nc3ccccc3c(=O)[nH]2)CC1	-8%	1%	-10%	?	5%[46 µM]	nt
O=C1ON=C(c2ccccc2)/C1=C/c1ccc(O)cc1	50µM*	nt	-13%	nt	nt	50µM*
COc1ccc(N2C(=O)CC(NCC#N)C2=O)cc1 (stereo unspecified)	-8%	nt	2%	nt	nt	28µM*
CC(=O)c1sc(NC(=O)C2COc3ccccc3O2)nc1C (stereo unspecified)	7%	-8%	-1%	-10%	1%	4%[59 µM]
Cc1[nH]nc(N=CC2=C(O)CC(C)(C)CC2=O)c1-c1ccccc1	8%	-21%	-19%	28µM*	?	3%
COc1ccc(S(=O)(=O)CC(=O)c2cc3cccc(C)c3oc2=O)cc1	-5%	nt	0%	nt	nt	50µM*
Cc1oc(-c2ccc(C(=O)NCCN(C)C)cc2)nc1CS(=O)(=O)c1ccccc1	nt	nt	-2%	nt	nt	-36%[59 µM]
CS(=O)(=O)N(CC(=O)O)Cc1cccc(CN(CC(=O)O)S(C)(=O)=O)c1	1%	nt	0%	nt	nt	nt
